# Test results reported in article PMC5540273 (PLoS ONE, 2017).
# Experiments:
# Details in all cases: concentration: 1 μM, replicates: in singlicate; n = 1
# [1] = test system: T1, SNARK
# T1 construct: gene NUAK2
# [2] = test system: SNRK
# [3] = test system: SRC
# [4] = test system: SRMS
# [5] = test system: SRPK1
# [6] = test system: SRPK2
# [7] = test system: SRPK3
# [8] = test system: STK16
# [9] = test system: STK33
# [10] = test system: STK35
# 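Further: KINOMEscan kinase panel screen.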
Compound,%Inh [1] [%],%Inh [2] [%],%Inh [3] [%],%Inh [4] [%],%Inh [5] [%],%Inh [6] [%],%Inh [7] [%],%Inh [8] [%],%Inh [9] [%],%Inh [10] [%]
Cc1ccc(C(=O)Nc2ccc(Nc3ccnc4cc(-c5nccs5)ccc34)cc2O)cc1.Cl [GW494702],10,0,60,89,12,31,13,0,9,0
Cc1ccc(C)c(NC(=O)NC2CCN(c3ccnc(Nc4ccc(F)cc4)n3)C2)c1 (stereo not shown) [GSK1379720],0,0,0,0,24,49,0,0,0,0
CN(C)Cc1ccc(-c2ccc3c(Nc4ccc(Oc5ccccn5)cc4)ccnc3c2)o1 [GW567148],12,0,36,94.5,0,0,0,0,55,66
COc1cccc(C(=O)Nc2cccc(Oc3ccc4nc(NC(=O)C5CC5)cn4n3)c2)c1,5,8,94.1,20,40,29,0,0,10,0
Cc1ccc(C(=O)N2CC[C@@H](O)C2)cc1-n1c(C)cc(OCc2ccc(F)cc2F)c(Br)c1=O,0,0,97.7,0,0,0,0,19,2,0
CCS(=O)(=O)c1ccc(OC)c(Nc2nccc(-c3c(-c4cccc(NC(=O)c5c(F)cccc5F)c4)nn4ncccc34)n2)c1 [GSK326180],0,0,0,99.3,24,0,0,25,7,0
O=C(Nc1ccccc1F)NC1CCN(c2ccnc(Nc3ccc(F)cc3)n2)CC1 [GSK1379800],0,0,0,0,11,25,0,16,0,0
Cl.NC(=O)c1cccc(Nc2nccc(Nc3ccc(Oc4c(Cl)cccc4Cl)c(Cl)c3)n2)c1 [GW659009],1,5,18,19,37,0,6,35,0,0
COc1cc(Nc2nccc(-c3c(-c4cccc(NC(=O)c5c(F)cccc5F)c4)nn4ncccc34)n2)cc(OC)c1OC [GSK327238],95.2,0,99.9,98.5,38,0,0,67,22,96.9
COc1cc(Nc2ncc3c(C)nc(-c4cc5ccccc5[nH]4)n3n2)cc(OC)c1OC [GW869516],9,0,90.1,13,9,6,19,86,10,0
